Only some compounds are listed: those with a hit (about 11% of all), similar ones and a draw of the others.
3T3 cytotox = kills NIH 3T3 cells | Potency, µM (doses to about 96.7 µM), most hits filed as inhibitors | NIH 3T3 viability, CellTiter-Glo ATP luminescence, 48-72 h | 94,000 tested, 4.3% active; note: nearly all actives have a fitted effect of over 55% in size
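First NIH 3T3 cells are plated at 400 cells/well; next compound is pinned in; then plates incubate 48 or 72 hr at 37 °C; finally CellTiter-Glo is added and luminescence read after 10 min.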
FLuc inh = Photinus pyralis luciferase inhibition. 76,000 tested, 2.5% active. purified P. pyralis luciferase, luminescence, biochemical. Potency, µM (top dose mostly 115 µM), actives largely listed as inhibitors. P08659; note: nearly all actives have a fitted effect of over 65% in size
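Biochemical qHTS: compound (6-point titration) added to 10uM D-luciferin plus 10uM ATP in Tris acetate pH 7.5 buffer with Mg, Tween-20 and BSA, then purified enzyme at 10nM; light output imaged.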
hNpr1 antagonist = antagonists of human natriuretic peptide receptor Npr1; AID 1347048; Potency, µM (highest dose often 46.3 µM), actives largely listed as inhibitors; 76,000 tested, 1.6% active; HEK293 hNpr1 GloSensor cGMP, ANP-stimulated luminescence; calls by dose curve; note: nearly all actives have a fitted effect of over 60% in size
Target sequence (P16066 whole entry, looked up): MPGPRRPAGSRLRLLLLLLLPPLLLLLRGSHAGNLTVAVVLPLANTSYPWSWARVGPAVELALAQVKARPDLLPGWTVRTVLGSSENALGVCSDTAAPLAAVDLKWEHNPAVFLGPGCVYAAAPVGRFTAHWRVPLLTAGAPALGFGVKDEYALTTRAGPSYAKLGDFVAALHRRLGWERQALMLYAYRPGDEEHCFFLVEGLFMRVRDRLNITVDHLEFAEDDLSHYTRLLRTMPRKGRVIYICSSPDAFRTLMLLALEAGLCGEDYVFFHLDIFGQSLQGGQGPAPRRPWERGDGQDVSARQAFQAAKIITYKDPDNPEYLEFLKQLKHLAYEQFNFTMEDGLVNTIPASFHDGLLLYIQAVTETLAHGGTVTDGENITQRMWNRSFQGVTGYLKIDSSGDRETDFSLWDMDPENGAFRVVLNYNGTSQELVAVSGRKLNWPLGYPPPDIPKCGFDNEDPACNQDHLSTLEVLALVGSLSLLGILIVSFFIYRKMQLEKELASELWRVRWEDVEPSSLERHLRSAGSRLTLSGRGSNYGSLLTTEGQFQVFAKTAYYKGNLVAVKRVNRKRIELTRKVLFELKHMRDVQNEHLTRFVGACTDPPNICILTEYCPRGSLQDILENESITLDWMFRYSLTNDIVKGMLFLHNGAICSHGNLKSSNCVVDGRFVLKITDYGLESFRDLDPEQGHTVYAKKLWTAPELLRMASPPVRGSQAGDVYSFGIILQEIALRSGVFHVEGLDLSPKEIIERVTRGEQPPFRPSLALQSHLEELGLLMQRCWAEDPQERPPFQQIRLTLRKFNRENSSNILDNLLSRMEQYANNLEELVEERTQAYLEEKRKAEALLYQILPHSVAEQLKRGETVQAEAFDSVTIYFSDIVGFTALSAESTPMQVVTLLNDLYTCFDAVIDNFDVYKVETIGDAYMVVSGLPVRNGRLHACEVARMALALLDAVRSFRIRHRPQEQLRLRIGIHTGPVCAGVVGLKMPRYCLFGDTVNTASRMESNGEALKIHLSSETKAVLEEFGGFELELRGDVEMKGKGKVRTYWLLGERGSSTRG
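HEK293 cells stably expressing human Npr1 and cGMP GloSensor pGS-40F, loaded 2 h with 2% GloSensor reagent, given compound 30 min at room temperature. Luminescence read before and 20 min after 0.1 nM hNppA.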
HEK293 tox = cytotoxic compounds in HEK 293 cells; 94,000 tested, 6.6% active; HEK 293 viability, ATP luminescence (CellTiter-Glo), 48-72 h; Potency, µM (titrated, usually from 115 µM), usual class: inhibitors; note: nearly all actives have a fitted effect of over 60% in size
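HEK 293 cells at 250 cells/well were exposed to compounds by pintool transfer for 48 or 72 hr at 37 degree Celsius, 5% CO2. Viability was read as ATP-coupled luminescence with CellTiter-Glo after 10 min at room temperature.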
Large screens that a line does not name were inactive; ! = not confirmed by another sample. Unless noted, calls come from the whole dose curve; as a rule, active = well fitted curve in the direction sought with a large enough effect; inconclusive = small, poorly fitted or top-dose-only effect, or another doubt; inactive = no such curve, though single readings can be large; an effect the other way counts as inactive or inconclusive.

O=C(NC1CCCC1)N1CC(Oc2ccc(-c3nc(-c4ccccc4)no3)cc2)C1	FLuc inh inconclusive, hNpr1 antagonist 0.316µM, HEK293 tox inconclusive
COc1ccc(-c2cc(N3CCC(NC(=O)c4cccc(Br)c4)C3)n[nH]2)cc1 (centres undefined)	3T3 cytotox inconclusive, HEK293 tox inconclusive
O=C(CCC1CCN(C(=O)c2ccccc2Cl)CC1)NC1CC1	none
O=C(NCC(F)F)C1CCCCN1Cc1ccc(-c2ccsc2)cc1 (centres undefined)	3T3 cytotox inconclusive, HEK293 tox 40µM (no result: FLuc inh, hNpr1 antagonist)
CCc1cccc2c(C(CC(=O)NCCC(C)C)c3cccc(OC)c3OC)c[nH]c12 (centres undefined)	3T3 cytotox inconclusive, HEK293 tox 45µM
Cc1ccc(C2Cn3cnc(C(=O)N4CCC(C(=O)NCCC5=CCCCC5)CC4)c3CO2)cc1 (centres undefined)	FLuc inh 28µM
COc1ccccc1-c1cnc(Nc2ccc(Cl)cn2)c2c1CCO2	3T3 cytotox inconclusive, FLuc inh inconclusive, HEK293 tox 63µM
COc1ccccc1C(=O)N1CCC(C(=O)N2CCC(N3CCOC3=O)CC2)CC1	none (no result: FLuc inh, hNpr1 antagonist)
CCCCCCNC(=O)Cc1csc2nc(C)c(-c3cc(C)n(-c4ccccc4OC)n3)c(=O)n12	3T3 cytotox inconclusive, HEK293 tox inconclusive
COc1cccc(C(=O)N2CCC(N3C(=O)c4c(c(C)nn4-c4ccccc4)C3C3CC3)C2)c1 (centres undefined)	3T3 cytotox inconclusive, HEK293 tox 35.5µM (no result: FLuc inh, hNpr1 antagonist)
Cc1ccc(S(=O)(=O)N2CCC(CCC(=O)NC3CC3)CC2)cc1	3T3 cytotox inconclusive
CN(Cc1ccsc1)Cc1cccc(C(F)(F)F)c1	none (no result: FLuc inh, hNpr1 antagonist)
O=C(NC1CN(c2ccnc3ccnn23)C1)c1ccncc1	none (no result: FLuc inh, hNpr1 antagonist)
O=C(Cc1ccccc1)N1CC(Oc2ccc(-c3nc(-c4ccccc4)no3)cc2)C1	FLuc inh inconclusive, hNpr1 antagonist inconclusive, HEK293 tox inconclusive
Cc1cc(NC(=O)C2CCN(C(=O)c3ncn4c3COC(c3ccc(F)cc3)C4)CC2)ccc1Cl (centres undefined)	3T3 cytotox inconclusive, FLuc inh 40µM
Cc1ccc([S+](=O)([O-])c2nnn3c2nc(N2CCC(F)CC2)c2ccccc23)cc1C	none (no result: FLuc inh, hNpr1 antagonist)
COc1ccc(-c2cnc([C@@H]3COCCN3C3CCCCC3)[nH]2)cc1	3T3 cytotox inconclusive, HEK293 tox 32µM
CNC(=O)c1cc2cc(-c3c(C)noc3C)nc(-c3ccccc3C)c2o1	3T3 cytotox 11µM, HEK293 tox inconclusive
Cn1ncc2c(C(=O)Nc3cccc(Cl)c3)cc(C(C)(C)C)nc21	3T3 cytotox inconclusive, HEK293 tox 63µM (no result: FLuc inh, hNpr1 antagonist)
Cc1nn(-c2ccccc2)c2c1C(C)N(CC1CN(Cc3ccc(F)cc3)C1)C2=O (centres undefined)	3T3 cytotox 35.5µM, HEK293 tox inconclusive (no result: FLuc inh, hNpr1 antagonist)
Cc1cn2nc(C(=O)NCc3ccc(C(F)(F)F)cc3)cc2c(N2CCCC2)n1	3T3 cytotox inconclusive, HEK293 tox 45µM
COc1ccc(Nc2cnc3ccc(-c4ccc(OC)c(OC)c4)nn23)cc1	3T3 cytotox 14µM, FLuc inh 18µM, HEK293 tox inconclusive
CC(NC(=O)c1ccc(-c2nnc3ccc(NC(=O)C4CCC4)cn23)cc1)c1cccs1 (centres undefined)	3T3 cytotox inconclusive, HEK293 tox inconclusive
O=C(Cc1ccccc1)NC1CCCN(c2ccc3nnc(C4CC4)n3n2)C1 (centres undefined)	none (no result: FLuc inh, hNpr1 antagonist)
CN(Cc1ccccc1)c1ccc2nnc(-c3ccccn3)n2n1	3T3 cytotox 45µM, HEK293 tox inconclusive
COc1cccc(Nc2ccc3c(n2)C(C)(C(=O)NCC2CC2)CN(C)C3)c1 (centres undefined)	3T3 cytotox inconclusive, FLuc inh inconclusive, HEK293 tox inconclusive
CCn1nc(C)c(-c2cc(C(=O)N3CCC(CCOc4ccccc4OC)C3)no2)c1C (centres undefined)	3T3 cytotox inconclusive, HEK293 tox 45µM
CN(Cc1nccn1C)Cc1cnc(S(=O)(=O)CC2CC2)n1CC1CCCCC1	HEK293 tox inconclusive
COC(=O)[C@@H]1Cc2c([nH]c3ccccc23)[C@H]2C[C@@H](NC(C)C)C[C@@H](c3ccccc3)N21	3T3 cytotox 40µM, FLuc inh inconclusive, HEK293 tox 35µM
O=C(CC1C(=O)NCCN1Cc1cccc(Oc2ccccc2)c1)NCc1ccco1 (centres undefined)	3T3 cytotox inconclusive, HEK293 tox 25µM
COc1ccc(C(=O)N2CCN(C(=O)c3nc4cccnc4n(C4CC4)c3=O)CC2)cc1	none (no result: FLuc inh, hNpr1 antagonist)
CCOC(=O)C1CCN(C(=O)C2CCc3nnc(CNC(=O)NC(C)(C)C)n32)CC1 (centres undefined)	none (no result: FLuc inh, hNpr1 antagonist)
COc1cccc(CN2C(=O)OC3(CCN(Cc4ccc(F)cc4)CC3)C2(C)c2cccnc2)c1 (centres undefined)	3T3 cytotox inconclusive, HEK293 tox inconclusive
OCc1cccc(-c2cc(-c3ccncc3)c3cncn3c2)c1	3T3 cytotox 12.6µM, HEK293 tox 25.1µM
CC1(C(=O)NC2CCOCC2)COCc2cnc(Nc3ccccc3)nc21 (centres undefined)	3T3 cytotox inconclusive
O=C(Nc1cccnc1)c1nc2c(o1)CCN(Cc1ccc(F)c(F)c1)CC2	3T3 cytotox inconclusive, FLuc inh 71µM, hNpr1 antagonist 28µM, HEK293 tox inconclusive
O=C(C1CC1)N1CCC2(CC1)CC(Cc1nc(-c3ccncc3)no1)CCO2 (centres undefined)	3T3 cytotox inconclusive, hNpr1 antagonist inconclusive, HEK293 tox 44.7µM
Cc1oc(-c2cccc(C(F)(F)F)c2)nc1CN1CCCC(CO)C1 (centres undefined)	HEK293 tox inconclusive
O=C(NCC1CC1)c1ccc2nccn2c1	none (no result: FLuc inh, hNpr1 antagonist)
COc1ccc(-c2cc(N3CCC(NC(=O)c4cccc(OC(F)(F)F)c4)C3)n[nH]2)cc1 (centres undefined)	3T3 cytotox inconclusive, HEK293 tox 39.8µM
O=C(Nc1cccc2ccccc12)O[C@@H]1CO[C@H]2[C@@H]1OC[C@@H]2Nc1nccc(-c2ccccc2)n1	HEK293 tox inconclusive
CCN1c2cc(C(=O)Nc3cccc(SC)c3)ccc2C(=O)N2CCCCC21 (centres undefined)	3T3 cytotox inconclusive, HEK293 tox 22µM
O=C(c1cccnc1)N1CCCCCC1c1nnc(-c2ccccc2)o1 (centres undefined)	none (no result: FLuc inh, hNpr1 antagonist)
O=C(c1ccccc1)N1CCCC2(CN[S+](=O)([O-])c3cnccc3N2)C1 (centres undefined)	none (no result: FLuc inh, hNpr1 antagonist)
COCCN1CCCCCC(O)c2cc(C(=O)N3CC=C(c4ccccc4)CC3)ccc21 (centres undefined)	3T3 cytotox inconclusive, HEK293 tox inconclusive
Cc1ccc(CN2Cc3[nH]cnc3C[C@H]2C(=O)N2CCC(Cc3ccccc3)CC2)cc1	3T3 cytotox 71µM, HEK293 tox inconclusive
Cc1ccc(-c2cn3c(n2)N(C(=O)c2nc4ncccn4n2)CCC3)cc1	HEK293 tox 40µM
O=C(c1ccc(Cl)s1)N1CCC2(CC1)CN(c1ccncn1)CC2CO (centres undefined)	3T3 cytotox inconclusive, hNpr1 antagonist inconclusive, HEK293 tox 50µM
CCOC(=O)C1CCN(C(=O)c2ccc3oc(-c4cccnc4)nc3c2)CC1	none (no result: FLuc inh, hNpr1 antagonist)
Cc1ccc(CNC(=O)C2CCN(C(=O)c3ncn4c3COC(c3ccc(Cl)cc3)C4)CC2)cc1 (centres undefined)	FLuc inh inconclusive
Cc1cccc(N2CCN(C(=O)CCc3conc3-c3ccccc3)CC2)c1C	3T3 cytotox inconclusive, HEK293 tox 44.7µM

From PubChem
